Data from PubChem BioAssay AID1850 (Southern Research Specialized Biocontainment Screening …, 2009).
The whole screen tested about 310,000 compounds, of which about 1,000 (0.32%) were called active. The rule behind the calls is not given here. These entries were drawn from the full list. Entries with a potency or affinity are not part of this list.

Test: PhoP regulon inhibitors, Salmonella typhi PhoP promoter GFP reporter, confirmatory (AID 1850);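 note: 0% = induced wells with vehicle and 100% = uninduced wells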
Conditions: fluorescence, 4 h, at 50 µM, active compounds read high

**Q.** With `CCN(c1ccccc1)S(=O)(=O)c1csc(C(N)=O)c1` as the molecule, how does the inhibition read?
**A.** Its inhibition is 1.57% (inactive).

**Q.** Which inhibition does the source give for `O=C(CS(=O)(=O)c1ccc(Cl)cc1)Nc1nnc(-c2cccs2)o1` here?
**A.** The inhibition was -4.66% (inactive).

**Q.** Which inhibition does the source give for `CC(C)C(NC(=O)/C=C/c1cccc([N+](=O)[O-])c1)C(C)C` here?
**A.** The inhibition was -9.13% (inactive).

**Q.** With `CCOC(=O)N1CCC(NC(=O)c2cnn3c(C(F)(F)F)cc(-c4cccc(OC)c4)nc23)CC1` as the molecule, how does the inhibition read?
**A.** The inhibition was -1% (inactive).

**Q.** Which inhibition does the source give for `COc1ccccc1S(=O)(=O)CC(O)COc1ccccc1Cl` (stereo not given) here?
**A.** Its inhibition is -5.18% (inactive).

**Q.** For `CN(CCc1ccccn1)C(=O)Nc1ccc(F)cc1`, which inhibition is on record?
**A.** The inhibition was -7.13% (inactive).

**Q.** For `COc1ccc(-c2ccc(CCC(=O)O)n2NC(=O)c2cccs2)cc1`, which inhibition is on record?
**A.** Its inhibition is -5.76% (inactive).

**Q.** For `CN(CC(=O)Nc1ccccc1Cl)C(=O)COC(=O)c1cc([N+](=O)[O-])ccc1N1CCOCC1`, which inhibition is on record?
**A.** Its inhibition is -1.8% (inactive).

**Q.** Which inhibition does the source give for `Fc1ccc(CNCc2ccccc2Cl)cc1` here?
**A.** Its inhibition is 10.6% (inactive).

**Q.** For `c1csc(CNCc2ccncc2)c1`, which inhibition is on record?
**A.** The inhibition was 1.76% (inactive).

**Q.** Which inhibition does the source give for `Fc1ccc(CNCCc2ccccc2)cc1` here?
**A.** Its inhibition is 14.4% (inactive).

**Q.** Which inhibition does the source give for `Brc1ccc(CNCc2cccs2)cc1` here?
**A.** Its inhibition is -4.52% (inactive).

**Q.** For `O=C(COc1ccc(Br)cc1)N1CCN(Cc2c[nH]c3ccccc23)CC1`, which inhibition is on record?
**A.** The inhibition was 1.07% (inactive).

**Q.** For `O=C(NCc1ccco1)/C(=C\c1ccco1)NC(=O)c1ccco1`, which inhibition is on record?
**A.** Its inhibition is -9.29% (inactive).

**Q.** With `CC1=NN(c2ccc([N+](=O)[O-])cc2)C(c2ccccc2)C1` (stereo not given) as the molecule, how does the inhibition read?
**A.** The inhibition was -7.1% (inactive).

**Q.** For `CC1(C)CC(=O)C2=C(C1)NC(=O)CC2c1cc(F)ccc1F` (stereo not given), which inhibition is on record?
**A.** The inhibition was 8.24% (inactive).

**Q.** For `CC1(C)C2CCC1(CS(=O)(=O)N1CCN(c3ccc(F)cc3)CC1)C(=O)C2` (stereo not given), which inhibition is on record?
**A.** The inhibition was -7.85% (inactive).

**Q.** Which inhibition does the source give for `COc1ccc(S(=O)(=O)NC(C)C(=O)NCc2cccnc2)cc1Cl` (stereo not given) here?
**A.** The inhibition was -1.39% (inactive).

**Q.** Which inhibition does the source give for `Cc1ccc2c(c1)[C@@H]1CN(C)CC[C@@H]1N2S(=O)(=O)c1ccc([N+](=O)[O-])cc1` here?
**A.** The inhibition was 0.95% (inactive).

**Q.** Which inhibition does the source give for `Cc1ccc2c(c1)C1CN(C)CCC1N2S(=O)(=O)c1ccccc1` (stereo not given) here?
**A.** Its inhibition is 4.23% (inactive).

**Q.** With `CN(C)c1cc[n+](CC(=O)c2ccc(OC(F)F)cc2)cc1` as the molecule, how does the inhibition read?
**A.** Its inhibition is 19.8% (inactive).

**Q.** For `COc1ccc(CNC(=O)c2cc(COc3c(F)cccc3F)on2)cc1OC`, which inhibition is on record?
**A.** The inhibition was -2.31% (inactive).

**Q.** With `O=C(O)CCc1ccc(-c2ccc(Br)cc2)n1-c1cccc(O)c1` as the molecule, how does the inhibition read?
**A.** Its inhibition is -2.3% (inactive).

**Q.** With `CCCCCOC(=O)CSc1nc2c(c(=O)[nH]c(=O)n2C)n1CCc1ccccc1` as the molecule, how does the inhibition read?
**A.** The inhibition was 2.47% (inactive).

**Q.** For `COCc1c(C(=O)OCC(=O)N2c3ccccc3CC2C)oc2ccccc12` (stereo not given), which inhibition is on record?
**A.** Its inhibition is -3.75% (inactive).

**Q.** With `CC(C)C(CCNCc1ccccn1)c1ccc(Cl)cc1` (stereo not given) as the molecule, how does the inhibition read?
**A.** The inhibition was -0.74% (inactive).

**Q.** For `CC(C)CCC(CCNCc1ccccn1)c1ccc2c(c1)OCO2` (stereo not given), which inhibition is on record?
**A.** The inhibition was 21.8% (inactive).

**Q.** For `CC(=O)n1cc([C@H]2C=C(C(N)=O)O[C@@H](OCc3ccc(CO)cc3)C2)c2ccccc21`, which inhibition is on record?
**A.** Its inhibition is 2.45% (inactive).

**Q.** Which inhibition does the source give for `CCCCOC(=O)C[N+](C)(C)CCOC1CC2CCC1(C)C2(C)C` (stereo not given) here?
**A.** The inhibition was -1.52% (inactive).

**Q.** Which inhibition does the source give for `CCCOC(=O)C[N+](C)(C)CCOC1CC2CCC1(C)C2(C)C` (stereo not given) here?
**A.** The inhibition was -4.95% (inactive).

**Q.** Which inhibition does the source give for `Cc1ccc(Nc2ccc([N+](=O)[O-])ccc2=O)cc1` here?
**A.** The inhibition was -3.8% (inactive).

**Q.** For `Cc1cccc(C(=O)NCC(=O)N2CCN(c3ccc(Cl)cc3)CC2)c1`, which inhibition is on record?
**A.** The inhibition was 4.53% (inactive).

**Q.** With `Cc1cc(C)nc(NCCO)n1` as the molecule, how does the inhibition read?
**A.** The inhibition was 1.84% (inactive).

**Q.** Which inhibition does the source give for `Fc1ccc(Sc2ccccc2CNC2=NCCN2)cc1` here?
**A.** The inhibition was -8.62% (inactive).

**Q.** Which inhibition does the source give for `Fc1ccccc1Sc1ccccc1CNC1=NCCN1` here?
**A.** The inhibition was 2.16% (inactive).

**Q.** With `COc1ccc(C)cc1NC(=O)C1CCN(S(=O)(=O)c2ccc3c(c2)NC(=O)CO3)CC1` as the molecule, how does the inhibition read?
**A.** The inhibition was -3.38% (inactive).

**Q.** For `CCCCn1c(N)c(N(CC(C)C)C(=O)c2cc(-c3ccc(OC)c(OC)c3)nc3ccccc23)c(=O)[nH]c1=O`, which inhibition is on record?
**A.** The inhibition was 11.8% (inactive).

**Q.** Which inhibition does the source give for `CC(=O)c1cc(C(=O)NC2CCCc3c2cnn3-c2cc(C)cc(C)c2)[nH]n1` (stereo not given) here?
**A.** Its inhibition is -9.06% (inactive).

**Q.** For `O=C(Nc1nc2ccccc2[nH]1)c1cccc(F)c1`, which inhibition is on record?
**A.** Its inhibition is 0.03% (inactive).

**Q.** For `CC(C)n1cnc2c(Nc3cccc(F)c3)nc(NCCO)nc21`, which inhibition is on record?
**A.** The inhibition was -14.7% (inactive).

**Q.** With `Cc1cccc(OCc2nnc3n2CCCCC3)c1` as the molecule, how does the inhibition read?
**A.** Its inhibition is -4.01% (inactive).

**Q.** For `CCOC(=O)N1CCN(S(=O)(=O)c2ccc(C(=O)Nc3nnc(CSC)o3)cc2)CC1`, which inhibition is on record?
**A.** Its inhibition is -31.1% (inactive).

**Q.** For `CC(OC(=O)c1ccccc1Nc1ccc(SC(F)F)cc1)C(N)=O` (stereo not given), which inhibition is on record?
**A.** Its inhibition is -1.22% (inactive).

**Q.** With `C#CCOCCOCCOCCNc1nc(N2CCN(C(=O)CCCCCCCCCCNC(=O)[C@H]([C@@H](C)CC)n3cc(CCCCN=C(N)N)nn3)CC2)nc(N2CCN(C(=O)CCCCCCCCCCNC(=O)[C@H](CO)n3cc(CCCSC)nn3)CC2)n1` as the molecule, how does the inhibition read?
**A.** The inhibition was 0.56% (inactive).

**Q.** For `C#CCOCCOCCOCCNc1nc(N2CCN(C(=O)CCCCCCCCCCNC(=O)[C@@H](CCSC)n3cc(CCO)nn3)CC2)nc(N2CCN(C(=O)CCCCCCCCCCNC(=O)[C@H](CCC(=O)O)n3cc(CCCCCN)nn3)CC2)n1`, which inhibition is on record?
**A.** Its inhibition is 1.19% (inactive).
